Screens from PubChem.
Platelet DG rel – platelet dense granule release activity; human platelet-rich plasma, SFLLRN dense granule ATP release, luminescence; inhibition, %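 (compounds screened at 7.5 µM in platelet-rich plasma)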; actives 0.22% (n = 300,000);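 active = mean replicate score, as percent of positive control, at or above 50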
WT yeast gro inh – growth inhibition of WT yeast, mitochondrial fusion screen; actives 2.1% (n = 190,000); inhibition, % at 10 µM; mitochondrial fusion phenotypic screen, WT strain; in the data active = inhibition above about 58%; tested in S. cerevisiae
Rtt109 Vps75 – C. albicans Rtt109 histone acetyltransferase inhibition; Q5AAJ8; purified Rtt109/Vps75, ThioGlo CoA-SH fluorescence, 4 h; inhibition, % at 34.9 µM; actives 0.16% (n = 330,000); AID 540336;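 active = inhibition of at least 50% in every replicate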
Target sequence (Q5AAJ8 whole entry, looked up): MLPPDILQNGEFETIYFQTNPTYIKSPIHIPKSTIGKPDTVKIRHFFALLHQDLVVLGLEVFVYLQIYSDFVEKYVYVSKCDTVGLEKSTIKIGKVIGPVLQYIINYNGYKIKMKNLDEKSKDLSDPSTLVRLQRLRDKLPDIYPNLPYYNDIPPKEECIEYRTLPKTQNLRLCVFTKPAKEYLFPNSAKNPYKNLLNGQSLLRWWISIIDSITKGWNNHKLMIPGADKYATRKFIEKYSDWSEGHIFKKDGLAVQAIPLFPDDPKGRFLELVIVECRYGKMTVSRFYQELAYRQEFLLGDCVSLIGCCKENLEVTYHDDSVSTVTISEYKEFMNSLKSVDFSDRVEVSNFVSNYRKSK
SKKanGAS inh – inhibitors of SKKanGAS S. pyogenes growth in kanamycin (SK-promoter or general growth effect); BacTiter-Glo, 6 h; inhibition, % at 7.5 µM; actives 1.3% (n = 300,000); AID 1662;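 active = mean replicate score, as percent of positive control median, at least 50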;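 also: strain carries kanamycin resistance gene driven by streptokinase promoter and grows in 40 µg/ml kanamycin; loss of luminescence reflects streptokinase promoter inhibition or plain growth inhibition; 0% = median of DMSO wells and 100% = positive control at its reference dose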
TPT1 inhibitor – blocks Candida albicans tRNA 2'-phosphotransferase. actives 0.81% (n = 300,000). recombinant caTPT1, FP RNA substrate dephosphorylation. inhibition, % at 5 µM. AID 1962;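 active = inhibition above the mean of all tested compounds plus 3 SD, set per screening campaign, cut at about 24% in these data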;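 also: plate controls were DMSO alone for no effect and ferristatin control at 100 nM for full effect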
PHOSPHO1 inh – PHOSPHO1 (human) inhibition. actives 1.1% (n = 290,000). inhibition, % at 13.3 µM. AID 1565. Q8TCT1. recombinant PHOSPHO1, absorbance phosphatase assay; in the data active = inhibition above about 60%
Target sequence (Q8TCT1 whole entry, looked up): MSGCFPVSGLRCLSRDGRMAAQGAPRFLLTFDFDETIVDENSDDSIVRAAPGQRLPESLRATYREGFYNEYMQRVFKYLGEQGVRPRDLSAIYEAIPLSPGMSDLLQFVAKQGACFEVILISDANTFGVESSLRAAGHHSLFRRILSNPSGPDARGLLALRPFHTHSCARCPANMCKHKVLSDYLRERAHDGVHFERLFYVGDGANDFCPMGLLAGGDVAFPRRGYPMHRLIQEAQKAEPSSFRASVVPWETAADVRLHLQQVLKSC
* marks the source's active call; other numbers are inactive results; nt = no result given; ! = not active in a repeat. Most compounds without a hit are left out; they make up all but 3.9% or so of the library.

SMILES	Platelet DG rel	WT yeast gro inh	Rtt109 Vps75	SKKanGAS inh	TPT1 inhibitor	PHOSPHO1 inh
O=P(OC1CCCCC1)(OC1CCCCC1)C(O)c1c(Cl)cccc1Cl (centres undefined)	0.4	70.7*	5.2	8.4	-1.5	-4.1
C=CCn1c(=O)/c(=C/c2ccc(Cl)cc2)s/c1=C(/C#N)c1nnc2n1CCCCC2	5.6	18.9	nt	-0.3	-3.6	-77.5
Cn1cccc1/C=N/n1c(-c2ccc(Cl)cc2Cl)n[nH]c1=S	-15.7	71.4*	-9.2	-9.1	-3.5	76.6*
CN(C(=O)COC(=O)/C=C/c1ccc(C(F)(F)F)cc1)c1c(N)n(Cc2ccccc2)c(=O)[nH]c1=O	12.4	nt	-5.1	1.5	0.0	nt
N#Cc1ccccc1NC(=O)COC(=O)c1c[nH]c2ccccc12	nt	nt	11.2	nt	nt	nt
CC(c1ccccc1)n1c(N2CCNCC2)nc2c1c(=O)[nH]c(=O)n2C (centres undefined)	-0.9	nt	64.9*	0.3	nt	19.2
O=C(COC(=O)Cc1ccc(Cl)cc1)Nc1ccccc1-c1ccccc1	1.7	5.0	10.7	1.2	1.8	8.6
COCCn1c(C)cc(C2=NNC(=NC3CC3)SC2)c1C	81.6*	9.2	21.9	7.1	-0.6	-7.7
COc1ccc(-c2nc(CN3CCN(c4ncnc5ccccc45)CC3)c(C)o2)c(OC)c1	-8.0	19.6	18.2	-6.7	-2.0	64.2*
CCOC(=O)CSc1nc2ccc(N3CCOCC3)cc2c(=O)n1Cc1ccccc1	-1.5	6.9	-19.7	10.0	-4.0	60.3*
CCOC(=O)C(C)On1c(-c2cccc(Cl)c2)nc2ccc([N+](=O)[O-])cc21 (centres undefined)	-8.3	33.9	0.5	-15.7	-4.2	21.7
Fc1ccc(C2=Nn3c(Cc4ccccc4F)nnc3SC2)cc1	23.5	1.9	2.0	12.8	1.3	62.2*
Cc1cc(-c2c(C)[nH]n(-c3ccccc3)c2=O)n(-c2ccccc2)n1	2.4	10.9	15.5	0.4	1.8	3.8
Cc1oc(-c2ccccc2)nc1Cn1cccc1C1=NC(c2ccccc2)CO1 (centres undefined)	-2.0	49.0	-2.2	69.0*	-4.8	17.9
Cc1ccc(C(=O)N2CCOCC2)cc1S(=O)(=O)N1CCOCC1	2.3	nt	-0.1	51.0*	-1.6	52.7
COc1ccc(CC(=O)Nc2cccc3ccccc23)cc1OC	-3.6	nt	-3.6	-0.6	-4.4	19.4
O=C(C1CCCCC1)N(Cc1nc2sc3c(c2c(=O)[nH]1)CCCC3)Cc1cccs1	0.2	58.6*	-5.4	27.0	1.9	15.4
Cc1cc(N/N=C\c2ccccc2)nc(-c2ccccc2O)n1	-4.4	36.0	5.0	25.3	-5.4	-44.2
CCCCN1C(=O)/C(=C/C=C2\SCCN2C)SC1=S	8.3	36.8	6.0	-6.9	nt	12.4
O=c1c2ccccc2c(-c2ccccc2)nn1Cc1c(Cl)cccc1Cl	-1.3	61.4*	7.0	74.6*	1.7	10.7
Cc1c(C(=O)Nc2c3c(nn2C(C)(C)C)CS(=O)(=O)C3)cccc1[N+](=O)[O-]	5.8	nt	-5.1	4.0	-2.2	24.2
COC(=O)c1sc(S(=O)(=O)NCCCN(C)C)c(C(=O)OC)c1C	-0.3	nt	-1.7	2.6	1.8	79.8*
Oc1ccc(C2=NNC(=NCc3ccc4c(c3)OCO4)SC2)c(O)c1	-8.3	-1.0	1.1	16.4	3.3	14.1
Cc1c(NC(=O)CSc2nnc3c4ccccc4n(CCc4ccccc4)c3n2)c(=O)n(-c2ccccc2)n1C	0.5	12.0	1.9	4.3	2.5	63.9*
O=C(OCc1nnc(-c2ccccc2)o1)C12CC3CC(CC(Br)(C3)C1)C2	2.9	69.6*	-1.5	3.6	nt	37.3
SMILES	Platelet DG rel	WT yeast gro inh	Rtt109 Vps75	SKKanGAS inh	TPT1 inhibitor	PHOSPHO1 inh
CCCC(=O)NC(=S)Nc1cccc(Cl)c1N1CCCCC1	-3.5	60.1*	-2.5	100.9*	2.4	32.6
O=C(Nc1ccccc1)c1ccccc1Oc1ccc(C(F)(F)F)cc1[N+](=O)[O-]	0.8	29.6	21.9	1.2	1.2	10.8
COc1ccc(S(=O)(=O)Nc2cc3c4c(oc3c3ccccc23)CCCC4=O)cc1	1.2	12.3	-4.3	30.8	1.0	7.1
CCN(C(=O)COC(=O)CCC(=O)c1ccccc1)c1c(N)n(Cc2ccccc2)c(=O)[nH]c1=O	nt	nt	0.4	nt	nt	nt
COc1ccc(NS(=O)(=O)c2cc(NS(=O)(=O)c3cc(C(=O)O)ccc3OC)ccc2C)cc1	nt	nt	-2.1	nt	nt	nt
CCn1c(COc2ccc(Cl)cc2)nnc1SCC(=O)Nc1ccc2c(c1)OCO2	nt	-14.8	1.4	-12.4	-4.2	60.5*
COC(=O)c1nn(-c2ccc3c(c2)CCN3C(C)=O)cc1O	52.0*	-15.8	-2.2	5.8	-6.5	40.7
Cc1cccc(NC(=O)CSc2cn[nH]n2)c1	-5.7	nt	-2.9	-3.2	0.3	20.0
CCOC(=O)N1CCN(C(=O)c2cccc(-n3c(=S)[nH]c4cc(Cl)ccc4c3=O)c2)CC1	1.3	-9.9	6.1	2.9	0.7	63.9*
O=C1N/C(=N\N=C\c2cccs2)SC1Cc1ccc(Cl)c(Cl)c1 (centres undefined)	16.7	43.0	-2.2	56.3*	-0.6	-3.0
O=C(NNC(=S)NC(=O)c1ccccc1)c1cccnc1	-7.0	nt	-0.5	27.0	-1.9	-95.0
CC(C)NC(=O)CN1C(=O)CSc2ccc(S(=O)(=O)N3CCCC3)cc21	2.0	nt	1.8	-3.4	1.7	7.0
COCCN=c1scc(-c2cc(OC)ccc2OC)n1/N=C/c1c[nH]c2ccccc12	6.0	58.1*	-4.1	18.2	2.0	-10.5
COc1ccc(-c2nc(SC(C)C(=O)NC3CC3)n[nH]2)cc1 (centres undefined)	nt	nt	-3.0	nt	nt	nt
CC(C)C(c1nnnn1C1CCCCC1)N1CCc2ccccc21 (centres undefined)	nt	12.1	0.2	0.2	-0.8	-8.7
CC(=O)C1CCC2C3CCC4CC(=O)CCC4(C)C3C(C)(O)CC12C (centres undefined)	nt	nt	3.2	nt	nt	nt
CC(C)=CCC/C(C)=C/CC/C(C)=C/COc1ccc2ccc(=O)oc2c1	nt	nt	-54.2	nt	nt	nt
Cc1cccc(C(=O)NC(=S)NNC(=O)c2cccs2)c1	-3.9	47.6	-6.4	51.2*	0.0	88.2*
Cc1nn2c(NCc3ccccn3)cc(C(C)C)nc2c1-c1ccccc1	-0.4	nt	-5.7	100.8*	2.6	16.0
O=C1c2ccccc2C(=O)N1CC#CCN1CCN(C(c2ccccc2)c2ccccc2)CC1	10.7	67.6*	7.3	-8.9	0.2	5.9
COc1ccccc1Nc1nnc(SCC(=O)N2CCCC2=O)s1	8.0	0.5	0.0	5.8	0.5	61.3*
Cc1cc(Cl)ccc1OCCCC(=O)NNC(=O)c1ccccc1O	-2.5	nt	-8.2	101.5*	-3.4	nt
COC(=O)c1ccc(NC(=O)c2ccccc2C(=O)Nc2ccc(C(=O)OC)cc2)cc1	0.1	nt	-5.1	-0.9	-0.3	nt
Cc1ccc(/C=C2/SC(=O)N(CC(=O)N3CCOCC3)C2=O)s1	8.0	5.2	-8.7	2.6	10.5	0.1
